Test results: PubChem BioAssay AID1159580 (chemical genetic matrix, 2015)
Screen size: about 5,500 compounds; about 2,000 (36%) were called active. Another 18% or so got no clear call; they are omitted. Cut-off read from the data, not from the text of the source: active = normalized growth mostly below about 0.91 (no sharp cut-off); inconclusive = no clear call, values can overlap the other calls; inactive = mostly above about 0.92. The list shows a part of the results.

Test: chemical genetic growth profiling, strain panel (AID 1159580);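 note: tested at 20 µM; growth read once vehicle control cultures reached saturation at 30 °C; 1 = growth at the plate median or of vehicle wells; lower values mean less growth of the strain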
Details: growth OD

Measured: normalized growth

C[C@@H]1O[C@@H](O[C@H]2C[C@@H](O)[C@]3(CO)C4C(CC[C@]3(O)C2)[C@@]2(O)CC[C@H](C3=CC(=O)OC3)[C@@]2(C)C[C@H]4O)[C@H](O)[C@H](O)[C@H]1O (some centres not stated)
inactive: S. cerevisiae deletion strains, locus YKL009W, strain mrt4, stronger effect = lower value 0.991 | S. cerevisiae deletion strains, locus YKL068W, stronger effect = lower value 0.998 | S. cerevisiae deletion strains, locus YKL085W, strain MDH1 (second series), stronger effect = lower value 0.993 | S. cerevisiae deletion strains, locus YKL085W, strain MDH1, stronger effect = lower value 0.993 | S. cerevisiae deletion strains, locus YKL160W, strain elf1, stronger effect = lower value 0.993 | S. cerevisiae deletion strains, locus YKR001C, strain vps1, stronger effect = lower value 1.01 | S. cerevisiae deletion strains, locus YKR026C, strain gcn3, stronger effect = lower value 1.02 | S. cerevisiae deletion strains, locus YKR091W, strain srl3, stronger effect = lower value 1.01 | S. cerevisiae deletion strains, locus YLL001W, strain dnm1, stronger effect = lower value 1.03 | S. cerevisiae deletion strains, locus YLL026W, stronger effect = lower value 1.03 | S. cerevisiae deletion strains, locus YLL041C, strain sdh2, stronger effect = lower value 1.01 | S. cerevisiae deletion strains, locus YLR027C, strain aat2, stronger effect = lower value 1.01 | S. cerevisiae deletion strains, locus YLR039C, strain RIC1, stronger effect = lower value 1.09 | S. cerevisiae deletion strains, locus YLR058C, strain SHM2, stronger effect = lower value 1.02 | S. cerevisiae deletion strains, locus YLR102C, strain apc9, stronger effect = lower value 0.997 | S. cerevisiae deletion strains, locus YLR113W, strain HOG1, stronger effect = lower value 1.01 | S. cerevisiae deletion strains, locus YLR221C, strain rsa3, stronger effect = lower value 1.02 | S. cerevisiae deletion strains, locus YLR258W, strain gsy2, stronger effect = lower value 1.02 | S. cerevisiae deletion strains, locus YLR262C, strain YPT6 (second series), stronger effect = lower value 1.02 | S. cerevisiae deletion strains, locus YLR262C, strain YPT6, stronger effect = lower value 1.09 | S. cerevisiae deletion strains, locus YLR268W, strain sec22, stronger effect = lower value 0.98 | S. cerevisiae deletion strains, locus YLR320W, strain mms22, stronger effect = lower value 1.03 | S. cerevisiae deletion strains, locus YLR330W, strain CHS5, stronger effect = lower value 1.01 | S. cerevisiae deletion strains, locus YLR342W, strain FKS1 (second series), stronger effect = lower value 1.04 | S. cerevisiae deletion strains, locus YLR342W, strain FKS1, stronger effect = lower value 1.02 | S. cerevisiae deletion strains, locus YLR357W, strain rsc2, stronger effect = lower value 1.01 | S. cerevisiae deletion strains, locus YLR370C, strain arc18, stronger effect = lower value 1.05 | S. cerevisiae deletion strains, locus YLR371W, strain rom2, stronger effect = lower value 0.989 | S. cerevisiae deletion strains, locus YLR384C, strain iki3, stronger effect = lower value 1.02 | S. cerevisiae deletion strains, locus YLR418C, strain cdc73, stronger effect = lower value 0.971 | S. cerevisiae deletion strains, locus YML016C, strain PPZ1, stronger effect = lower value 1.02 | S. cerevisiae deletion strains, locus YML032C, strain rad52, stronger effect = lower value 0.997 | S. cerevisiae deletion strains, locus YML120C, strain ndi1, stronger effect = lower value 1.04 | S. cerevisiae deletion strains, locus YML124C, strain tub3, stronger effect = lower value 0.987 | S. cerevisiae deletion strains, locus YMR058W, strain fet3, stronger effect = lower value 1.02 | S. cerevisiae deletion strains, locus YMR078C, strain ctf18, stronger effect = lower value 0.981 | S. cerevisiae deletion strains, locus YMR125W, strain sto1, stronger effect = lower value 1.02 | S. cerevisiae deletion strains, locus YMR129W, stronger effect = lower value 1.02 | S. cerevisiae deletion strains, locus YMR205C, strain PFK2, stronger effect = lower value 0.995 | S. cerevisiae deletion strains, locus YMR223W, strain ubp8, stronger effect = lower value 0.998 | S. cerevisiae deletion strains, locus YMR231W, strain pep5, stronger effect = lower value 1.02 | S. cerevisiae deletion strains, locus YMR263W, strain SAP30, stronger effect = lower value 1.01 | S. cerevisiae deletion strains, locus YMR307W, strain GAS1, stronger effect = lower value 1.17 | S. cerevisiae deletion strains, locus YNL067W, strain RPL9B, stronger effect = lower value 1.01 | S. cerevisiae deletion strains, locus YNL071W, strain lat1, stronger effect = lower value 1.03 | S. cerevisiae deletion strains, locus YNL183C, strain NPR1, stronger effect = lower value 0.963 | S. cerevisiae deletion strains, locus YNL209W, strain ssb2, stronger effect = lower value 1.02 | S. cerevisiae deletion strains, locus YNL233W, strain BNI4, stronger effect = lower value 1.03 | S. cerevisiae deletion strains, locus YNL248C, strain rpa49, stronger effect = lower value 0.985 | S. cerevisiae deletion strains, locus YNL250W, strain rad50, stronger effect = lower value 1.02 | S. cerevisiae deletion strains, locus YNL271C, strain bni1, stronger effect = lower value 0.985 | S. cerevisiae deletion strains, locus YNL298W, strain CLA4, stronger effect = lower value 0.996 | S. cerevisiae deletion strains, locus YNL307C, strain MCK1, stronger effect = lower value 0.999 | S. cerevisiae deletion strains, locus YNL322C, strain KRE1 (second series), stronger effect = lower value 1.01 | S. cerevisiae deletion strains, locus YNL322C, strain KRE1, stronger effect = lower value 1.02 | S. cerevisiae deletion strains, locus YNR049C, strain mso1, stronger effect = lower value 1.03 | S. cerevisiae deletion strains, locus YNR052C, strain pop2, stronger effect = lower value 0.981 | S. cerevisiae deletion strains, locus YOL006C, strain TOP1, stronger effect = lower value 1.03 | S. cerevisiae deletion strains, locus YOL012C, strain htz1 0.899 | S. cerevisiae deletion strains, locus YOL147C, strain pex11, stronger effect = lower value 0.997 | S. cerevisiae deletion strains, locus YOR001W, strain rrp6, stronger effect = lower value 1.05 | S. cerevisiae deletion strains, locus YOR061W, strain CKA2, stronger effect = lower value 1.02 | S. cerevisiae deletion strains, locus YOR069W, strain VPS5, stronger effect = lower value 1.02 | S. cerevisiae deletion strains, locus YOR070C, strain gyp1, stronger effect = lower value 1.03 | S. cerevisiae deletion strains, locus YOR080W, strain dia2, stronger effect = lower value 1.03 | S. cerevisiae deletion strains, locus YOR083W, strain WHI5, stronger effect = lower value 0.985 | S. cerevisiae deletion strains, locus YOR106W, strain vam3, stronger effect = lower value 1.01 | S. cerevisiae deletion strains, locus YOR136W, strain idh2, stronger effect = lower value 0.987 | S. cerevisiae deletion strains, locus YOR144C, strain elg1, stronger effect = lower value 0.983 | S. cerevisiae deletion strains, locus YOR184W, strain ser1, stronger effect = lower value 1.01 | S. cerevisiae deletion strains, locus YOR231W, strain MKK1, stronger effect = lower value 1.02 | S. cerevisiae deletion strains, locus YOR265W, strain rbl2, stronger effect = lower value 1.01 | S. cerevisiae deletion strains, locus YOR270C, strain vph1, stronger effect = lower value 1.05 | S. cerevisiae deletion strains, locus YOR290C, strain snf2, stronger effect = lower value 1.04 | S. cerevisiae deletion strains, locus YOR316C, strain cot1, stronger effect = lower value 0.989 | S. cerevisiae deletion strains, locus YPL051W, strain arl3, stronger effect = lower value 1.01 | S. cerevisiae deletion strains, locus YPL078C, strain atp4, stronger effect = lower value 1.02 | S. cerevisiae deletion strains, locus YPL106C, strain sse1, stronger effect = lower value 1.03 | S. cerevisiae deletion strains, locus YPL240C, strain hsp82, stronger effect = lower value 1.03 | S. cerevisiae deletion strains, locus YPL241C, strain CIN2, stronger effect = lower value 1.01 | S. cerevisiae deletion strains, locus YPL256C, strain CLN2, stronger effect = lower value 1.03 | S. cerevisiae deletion strains, locus YPR119W, strain clb2, stronger effect = lower value 0.986 | S. cerevisiae deletion strains, locus YPR141C, strain kar3, stronger effect = lower value 0.989 | S. cerevisiae deletion strains, locus YPR163C, strain tif3, stronger effect = lower value 0.988 | S. cerevisiae deletion strains, locus YPR167C, strain met16, stronger effect = lower value 0.99 | S. cerevisiae deletion strains, strain wtn01, stronger effect = lower value 0.976 | S. cerevisiae strains, strain wild type, stronger effect = lower value 1.02
